The panel holds about 83,000 compounds, 20% with a hit somewhere; the sample as a whole holds those more often.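 Note: values are percent growth. 100 is the growth of untreated cells, values between 100 and 0 indicate rising inhibition; between -100 and 0 indicates cell death.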 Unmarked numbers belong to inactive results. Activity calls are given as the source filed them. How the source made its calls: active means growth percent below 10; inactive means the rest.
Each compound was assayed on HL-60(TB) leukemia (assay: NCI-60 one-dose screen, 48 h (100 = growth as untreated, 0 = no growth, -100 = all killed)). Settings: 10 µM unless noted.

Row | Compound | growth
1 | c1c[nH]c(CNC2CCCCC2)c1 | 263%
2 | COc1cccc(OC)c1OC(=O)c1ccccc1 | 110%
3 | CCC(=O)c1cc([N+](=O)[O-])c(Br)s1 | 34%
4 | CCNCCNc1c(C)c(-c2ccc(C(F)(F)F)cc2)c(C#N)c2nc3ccccc3n12 | 74%
5 | Cc1ccc(C(=O)C2=C(O)C(=O)N(Cc3cccnc3)C2c2ccccc2F)o1 (configuration not stated) | 99.7%
6 | Cn1c(=O)c2c(nc(NC3=NS(=O)(=O)c4ccccc43)n2Cc2ccccc2)n(C)c1=O | 112%
7 | ClCC1(Cn2cnc3c(Cl)nc(Cl)nc32)COC1 | 91.6%
8 | CN1C(=O)C2(SCC(C(=O)NCC(=O)OC(C)(C)C)N2C(=O)C2CCCCC2)c2ccccc21 (configuration not stated) | 93.7%
9 | COc1ccccc1N1CCN(CCn2c(=O)c3c(c4ccccc4n3C)n(C)c2=O)CC1 | 109%
10 | C[C@H]1[C@H]2C3=CC[C@@H]4[C@@]5(C)C/C(=C/c6ccncc6)C(=O)C(C)(C)[C@@H]5CC[C@@]4(C)[C@]3(C)CC[C@@]2(C(=O)N2CCN(C)CC2)CC[C@@H]1C | 57.3%
11 | O=C(/C=C(/C=C/c1coc2ccccc12)OB(F)F)/C=C/c1coc2ccccc12 | 88.6%
12 | NC(=S)N/N=C/c1ncccc1O | -23.2% (active)
13 | COc1cc(-c2nccc3[nH]c(-c4cccc5[nH]ccc45)nc23)cc(OC)c1OC | -41.1% (active)
14 | CCCN(CCC)c1ccc(/C=C/c2ccc3cc(OCC)ccc3n2)cc1 | 54.3%
15 | CN1CCN(c2cc3c(cc2F)c(=O)c(C(=O)O)cn3-c2ccc(F)cc2)CC1 | 99.3%
16 | c1ccc(-c2nc3ccccc3[nH]2)c(OCCCCCOc2ccccc2-c2nc3ccccc3[nH]2)c1 | 22%
17 | COc1cc(N2C(=O)[C@H](Cl)C2c2ccc(SC)cc2)cc(OC)c1OC (some centres not stated) | -36.1% (active)
18 | Nc1c(C(=O)Nc2ccccc2)sc2nc3c(cc12)CN(C(=O)OCc1ccccc1)CC3 | 17.1%
19 | Nc1ccc(C2=NNC(=O)Cc3cc4c(cc32)OCCO4)cc1Cl | 7.27% (active)

Row | Compound | growth
20 | COc1ccc(-c2cc(=O)oc3ccc(Cl)cc23)cc1F | -21.9% (active)
21 | CCN(CC)CC#CCOC(=O)[C@]1(C)CCC[C@@]2(C)[C@H]1CC(C=O)=C1C=C(C(C)C)CC[C@@H]12 | 51.6%
22 | COC(=O)[C@@H](NC(=O)[C@@H](OC)[C@@H]1Cc2cc3cc(OC4CC(OC5CC(O)C(O)C(C)O5)C(O)C(C)O4)c(C)c(O)c3c(O)c2C(=O)[C@H]1OC1CC(OC2CC(OC3CC(C)(O)C(O)C(C)O3)C(O)C(C)O2)C(O)C(C)O1)C(C)C (some centres not stated) | 52.4%
23 | N#CC(=S)Nc1ccc(Cl)c(Cl)c1 | 8.99% (active)
24 | Cc1ccc(NCCNCC(C)(C)O)c2c(=O)c3ccc(Cl)cc3sc12 | -48.3% (active)
25 | CCOC(=O)c1sc(NC(=O)CN2CCC(Cc3ccccc3)CC2)nc1C | 92%
26 | C=CCN(CC=C)C(=O)[C@H](CC)[C@@H]1CC[C@@H](C)[C@@H]([C@H](C)[C@@H](O)[C@@H](C)C(=O)[C@H](CC)C2O[C@]3(C=CC(=O)[C@]4(CC[C@@](C)([C@H]5CC[C@](O)(CC)[C@H](C)O5)O4)O3)[C@H](C)C[C@@H]2C)O1 (some centres not stated) | -25.2% (active)
27 | CCOC(=O)/C(=C(/C)NCC(C)C)c1cc(O)c(O)c2c(C)cc(=O)[nH]c12 | -6.69% (active)
28 | CN1CCN(Cc2ccc(NC(=O)c3cncc(C#Cc4cnc5ccc(Cl)nn45)c3)cc2C(F)(F)F)CC1 | -17.6% (active)
29 | CCCCCCCCCCCCCC[n+]1ccccc1 | -70.3% (active)
30 | N#CSCC1CC(O)(c2ccccc2)CC(c2ccc(Cl)cc2)O1 (configuration not stated) | -30.9% (active)
31 | CC(=O)/C(=C/c1ccc(Br)cc1)C(=O)c1ccccc1 | 57%
32 | Cc1ccc(Nc2cc(C)nc(NCCCNc3ccnc4cc(Cl)ccc34)n2)cc1 | -73% (active)
33 | CCN(CC)CCn1c2ccc(O)cc2c2sc3cc(O)ccc3c(=O)c21 | 38%
34 | COc1ccc(/C=C/c2ccc3ccccc3n2)c(OC)c1 | 40.7%
35 | O=C(O)c1ccc(CO)o1 | 85.6%
36 | CCN(CC)CCN1CNC(=S)NC1 | 78.8%
37 | CC(=Nc1ccccc1)C1=C(O)C(Cc2ccc(F)cc2)NC1=O (configuration not stated) | -12.3% (active)

— PubChem BioAssay (NCI)
